Measured values reported in PubChem BioAssay AID1942 (Johns Hopkins Ion Channel Center, 2009).
The campaign covered roughly 2,400 compounds. About 580 (24%) were called active. Not all results are given here. Values without a mark were called inactive.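 The calls were made as follows: active = activity change at or above the mean plus 3 SD of buffer wells without dofetilide, per plate; inactive = the rest.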

target: Potassium voltage-gated channel subfamily KQT member 2 (Rattus norvegicus) (UniProt O88943); test: KCNQ2 potentiation in CHO cells – cell-based, FluxOR thallium flux, counter-screen for hERG block protector project, confirmation (AID 1942); conditions: FluxOR thallium flux fluorescence, at 10 µM, active compounds read high;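 also: normalized value minus buffer-control mean plus three SD of buffer wells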
Sequence (O88943 whole entry, looked up): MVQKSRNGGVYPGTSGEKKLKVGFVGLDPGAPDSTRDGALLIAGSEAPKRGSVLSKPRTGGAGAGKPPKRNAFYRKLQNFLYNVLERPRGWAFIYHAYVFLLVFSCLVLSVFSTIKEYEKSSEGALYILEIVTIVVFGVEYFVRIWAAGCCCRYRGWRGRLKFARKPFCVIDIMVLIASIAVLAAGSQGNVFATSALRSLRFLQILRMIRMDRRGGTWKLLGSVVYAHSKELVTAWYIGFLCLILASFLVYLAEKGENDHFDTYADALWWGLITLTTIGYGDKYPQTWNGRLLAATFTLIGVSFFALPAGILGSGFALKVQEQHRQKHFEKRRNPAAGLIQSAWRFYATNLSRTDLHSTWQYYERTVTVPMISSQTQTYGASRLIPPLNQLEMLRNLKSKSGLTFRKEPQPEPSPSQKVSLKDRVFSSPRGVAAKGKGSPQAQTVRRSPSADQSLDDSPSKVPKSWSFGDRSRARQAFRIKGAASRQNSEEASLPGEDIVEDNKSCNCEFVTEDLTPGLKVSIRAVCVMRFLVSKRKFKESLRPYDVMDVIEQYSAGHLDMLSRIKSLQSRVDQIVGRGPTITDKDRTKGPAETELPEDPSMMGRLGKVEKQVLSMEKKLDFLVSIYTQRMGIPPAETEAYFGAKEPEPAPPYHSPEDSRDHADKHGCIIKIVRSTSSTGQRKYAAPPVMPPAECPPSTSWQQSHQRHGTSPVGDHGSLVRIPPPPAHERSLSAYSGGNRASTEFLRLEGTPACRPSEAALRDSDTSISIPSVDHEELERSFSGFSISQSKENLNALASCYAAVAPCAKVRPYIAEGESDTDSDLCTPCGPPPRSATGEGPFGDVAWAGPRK

Row | Compound | activity change, less the hit threshold
1 | COc1ccc(-c2csc(NC(=S)NC(=O)c3cccs3)n2)cc1Br | -20.8%
2 | O=C1C=C(NCCN2CCOCC2)C(=O)c2cnccc21 | -10.1%
3 | S=c1[nH]nc(-c2n[nH]c3c2CCC3)n1/N=C/C=C/c1ccccc1 | -26.2%
4 | COc1ccc(C(=O)N(CN2CCCC2=O)c2ccc(C)cc2)cc1 | -3.9%
5 | COc1cc(/C=C/C(=O)N[C@@H](Cc2c[nH]c3ccccc23)C(=O)O)ccc1O | -15.9%
6 | Nc1nnc(SCC(=O)OCc2ccc(F)cc2)s1 | -16.7%
7 | COc1ccc(-c2cn3nc(SCC(=O)NC4CCCCC4)ccc3n2)cc1 | -7.9%
8 | COCC1CCCN(C(=O)c2ccc3oc(C(C)C)nc3c2)C1 (stereo unspecified) | -11.7%
9 | COc1ccc(NC(=O)CC23CC4CC(CC(C4)C2)C3)cn1 | 44.4% (active)
10 | Cc1cc(NC(=O)Cn2c(=O)n(Cc3ccccc3)c(=O)c3ccccc32)no1 | -19.9%
11 | Cc1cccc(NC(=S)NC(=O)c2ccc(Br)o2)c1C | 12.7% (active)
12 | CCc1cccc(C)c1NC(=O)C1=C(C(=O)O)CCCC1 | -15.9%
13 | CC1CC(OCC(O)C[N+]2(C)CCOCC2)CC(C)(C)C1 (stereo unspecified) | -21.6%
14 | CCC1=NN(C(=O)c2ccc(Cl)cc2)C(O)(c2ccccc2)C1 (stereo unspecified) | -23.9%
15 | Cc1ccc(C(=O)NC(=S)N(C)Cc2ccccc2)cc1 | 7.1% (active)
16 | CCOC(=O)c1c(/N=C/C2=C(O)CCCC2=O)sc2c1CCCC2 | -20.8%
17 | Cc1ccc(C(C)NC(=O)C2CCCC2)cc1C (stereo unspecified) | 37.3% (active)
18 | O=c1c2cc(Br)ccc2nc(-c2cccc(C(F)(F)F)c2)n1O | 126% (active)
19 | Cc1sc2nc[nH]c(=S)c2c1-c1ccccc1 | 41.3% (active)

Row | Compound | activity change, less the hit threshold
20 | CCOC(=O)N1CCN(c2c(-c3ccc(C)c(C)c3)c(=O)c2=O)CC1 | -10.9%
21 | CC(=O)c1c(N)[nH]c(-c2ccccc2)nc1=S | -0.2%
22 | CCCn1c(SCC(=O)N2CCN(C(C)=O)CC2)nc2sc3c(c2c1=O)CCC3 | 29.6% (active)
23 | CCOC(=O)C1CCCCN1Cc1ccc(F)cc1 (stereo unspecified) | 4.5% (active)
24 | O=C(NC(=S)Nc1cccc(Cl)c1N1CCCCC1)c1ccco1 | -12.3%
25 | CC(C)Oc1cccc(C(=O)N2CCCC2)c1 | -14%
26 | O=C(O)CNC(=O)c1ccc(NC(=O)/C(=C/c2ccccc2)NC(=O)c2ccco2)cc1 | -25.9%
27 | O=C(O)c1cc(NN=C2c3ccccc3-c3ccccc32)ccc1Cl | 32.4% (active)
28 | CN1C(=O)C2(OCC(C)([N+](=O)[O-])CO2)c2ccccc21 (stereo unspecified) | -9.8%
29 | O=C1N(CN2CCN(Cc3ccccc3)CC2)c2ccccc2C12OCCCO2 | -12.5%
30 | COc1ccc(S(=O)(=O)N2CCCC(C(=O)Nc3ccc(OC)c(OC)c3)C2)cc1 (stereo unspecified) | -17.4%
31 | CC(=O)Nc1ccc(NC(=O)CSc2ncc(C(=O)Nc3ccc(Cl)cc3)c(=O)n2C)cc1 | -4.1%
32 | Cc1cc([N+](=O)[O-])ccc1-c1ccc(C2Nc3ccccc3C(=O)N2O)o1 (stereo unspecified) | -3.8%
33 | OC(CNCCc1ccc(C(F)(F)F)cc1)COc1cccc2ccccc12 (stereo unspecified) | -39.6%
34 | CCOc1ccc(C(=O)NC(=S)N(Cc2ccccc2)Cc2ccccc2)cc1 | -5.6%
35 | Cc1ccc(C(=O)O)cc1-c1ccc(/C=C2\SC(=O)N(CC(=O)Nc3ccccc3)C2=O)o1 | -22%
36 | Cc1ccc(C)c(N2CCN(S(=O)(=O)c3ccc(-c4ccc(=O)[nH]n4)o3)CC2)c1 | -14.6%
37 | CCOc1cc(-n2ncc(C#N)c2N)nc(SC)n1 | -21.7%
38 | CN(C)c1ccc(NC(=O)CCCc2ccccc2)cc1 | 0.2% (active)

Row | Compound | activity change, less the hit threshold
39 | O=C1C(c2ccccc2)C(c2ccccc2)NC(c2ccccc2)C1c1ccccc1 (stereo unspecified) | -17.9%
40 | CCN(CC)c1ccc(NC(=S)NC(=O)c2cccs2)cc1 | -9.5%
41 | C=CCNc1sc(C(=O)C(C)(C)C)c(N)c1C#N | -15.5%
42 | Cc1ccccc1OCC(=O)N=Nc1c(O)n(C)c2ccccc12 | -2.4%
43 | COc1ccc(C)cc1NC(=O)Nc1ccc(C(=O)N2CCCC2)cc1 | -13.8%
44 | CCCOc1ccc(C2NC(=S)NC(c3ccccc3)=C2C(=O)Nc2ccc(C)cc2)cc1OC (stereo unspecified) | -6.2%
45 | Cc1ccccc1NC1=NC(=S)N(c2ccccc2)C12CCCCC2 | 11.4% (active)
46 | CCc1ccccc1NC(=O)CC1CS(=O)(=O)CC1CC(=O)Nc1ccccc1CC (stereo unspecified) | -17%
47 | CC(C)CC1C(C#N)=C(N)Oc2n[nH]c(-c3cccs3)c21 (stereo unspecified) | -12.4%
48 | Cc1[nH]n2c(=O)cc(C(C)(C)C)nc2c1-c1ccccc1 | 14.6% (active)
49 | C=CCN(c1cccc(C(F)(F)F)c1)S(=O)(=O)c1cccc(C(=O)OCC(=O)Nc2ccccc2)c1 | -0.5%
50 | CCOC(=O)Cc1nc2ccccc2o1 | -2.9%
51 | COc1ccc(NC(=O)c2ccc(COCC(F)(F)C(F)F)cc2)cc1 | -19.7%
52 | O=C(Nc1nc2c(Br)cc(Br)cc2c(=O)s1)C1CCC1 | 9.5% (active)
53 | Cc1ccc(/C=C/C(=O)C2C(=O)c3ccccc3C2=O)cc1 | 48.1% (active)
54 | Cn1c(O)c(N=Nc2nc(-c3ccccc3)cs2)c2ccccc21 | 67.2% (active)
55 | CCn1c(=S)[nH]c2sc3c(c2c1=O)CCCC3 | 49.6% (active)
56 | CCOC(=O)c1c(N2C(=O)Nc3ccccc3N2O)n[nH]c1-c1cccc(Cl)c1 | -9.4%
